Test results as given in PubChem BioAssay AID1159580 (chemical genetic matrix, 2015).
Values joined by “and” are separate entries in the source; they are usually repeats but may differ in a detail not shown here. Equal entries are not always repeated. The whole screen tested about 5,500 compounds, of which about 2,000 (36%) were called active. About 18% were inconclusive and are not listed. Cut-off read from the data, not from the text of the source: active = normalized growth mostly below about 0.91 (no sharp cut-off); inconclusive = no clear call, values can overlap the other calls; inactive = mostly above about 0.92. Some of the results follow.

Experiment: chemical genetic growth profiling, strain panel (AID 1159580);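 note: tested at 20 µM; growth read once vehicle control cultures reached saturation at 30 °C; 1 = growth at the plate median or of vehicle wells; lower values mean less growth of the strain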
Settings: growth OD

Measured: normalized growth

Nc1ccncc1
inactive: S. cerevisiae deletion strains, locus YJR075W, strain HOC1, active compounds read low 1.03 and 1 | S. cerevisiae deletion strains, locus YKL009W, strain mrt4, active compounds read low 1.03 | S. cerevisiae deletion strains, locus YKL068W, active compounds read low 0.988 | S. cerevisiae deletion strains, locus YKL085W, strain MDH1 (second series), active compounds read low 0.995 | S. cerevisiae deletion strains, locus YKL085W, strain MDH1, active compounds read low 0.995 | S. cerevisiae deletion strains, locus YKL160W, strain elf1, active compounds read low 0.994 | S. cerevisiae deletion strains, locus YKL190W, strain CNB1, active compounds read low 1.01 | S. cerevisiae deletion strains, locus YKR001C, strain vps1, active compounds read low 0.931 | S. cerevisiae deletion strains, locus YKR026C, strain gcn3, active compounds read low 0.984 | S. cerevisiae deletion strains, locus YKR091W, strain srl3, active compounds read low 0.987 | S. cerevisiae deletion strains, locus YLL001W, strain dnm1, active compounds read low 0.981 | S. cerevisiae deletion strains, locus YLL026W, active compounds read low 0.999 | S. cerevisiae deletion strains, locus YLL041C, strain sdh2, active compounds read low 0.989 | S. cerevisiae deletion strains, locus YLR027C, strain aat2, active compounds read low 0.994 | S. cerevisiae deletion strains, locus YLR039C, strain RIC1, active compounds read low 1 | S. cerevisiae deletion strains, locus YLR058C, strain SHM2, active compounds read low 1.02 | S. cerevisiae deletion strains, locus YLR102C, strain apc9, active compounds read low 0.97 | S. cerevisiae deletion strains, locus YLR113W, strain HOG1, active compounds read low 0.958 | S. cerevisiae deletion strains, locus YLR221C, strain rsa3, active compounds read low 1 | S. cerevisiae deletion strains, locus YLR258W, strain gsy2, active compounds read low 0.987 | S. cerevisiae deletion strains, locus YLR262C, strain YPT6 (second series), active compounds read low 0.971 | S. cerevisiae deletion strains, locus YLR262C, strain YPT6, active compounds read low 1.02 | S. cerevisiae deletion strains, locus YLR268W, strain sec22, active compounds read low 0.921 | S. cerevisiae deletion strains, locus YLR320W, strain mms22, active compounds read low 0.993 | S. cerevisiae deletion strains, locus YLR330W, strain CHS5, active compounds read low 1.01 | S. cerevisiae deletion strains, locus YLR342W, strain FKS1 (second series), active compounds read low 1.02 | S. cerevisiae deletion strains, locus YLR342W, strain FKS1, active compounds read low 0.991 | S. cerevisiae deletion strains, locus YLR357W, strain rsc2, active compounds read low 1.01 | S. cerevisiae deletion strains, locus YLR370C, strain arc18, active compounds read low 0.997 | S. cerevisiae deletion strains, locus YLR371W, strain rom2, active compounds read low 0.976 | S. cerevisiae deletion strains, locus YLR384C, strain iki3, active compounds read low 0.994 | S. cerevisiae deletion strains, locus YLR418C, strain cdc73, active compounds read low 0.935 | S. cerevisiae deletion strains, locus YML016C, strain PPZ1, active compounds read low 1.02 | S. cerevisiae deletion strains, locus YML032C, strain rad52, active compounds read low 0.957 | S. cerevisiae deletion strains, locus YML120C, strain ndi1, active compounds read low 0.998 | S. cerevisiae deletion strains, locus YML124C, strain tub3, active compounds read low 0.977 | S. cerevisiae deletion strains, locus YMR058W, strain fet3, active compounds read low 1 | S. cerevisiae deletion strains, locus YMR078C, strain ctf18, active compounds read low 0.958 | S. cerevisiae deletion strains, locus YMR125W, strain sto1, active compounds read low 0.984 | S. cerevisiae deletion strains, locus YMR129W, active compounds read low 0.993 | S. cerevisiae deletion strains, locus YMR205C, strain PFK2, active compounds read low 0.999 | S. cerevisiae deletion strains, locus YMR223W, strain ubp8, active compounds read low 0.977 | S. cerevisiae deletion strains, locus YMR231W, strain pep5, active compounds read low 0.995 | S. cerevisiae deletion strains, locus YMR263W, strain SAP30, active compounds read low 1.02 and 1.01 | S. cerevisiae deletion strains, locus YMR307W, strain GAS1, active compounds read low 1.01 | S. cerevisiae deletion strains, locus YNL067W, strain RPL9B, active compounds read low 1.01 | S. cerevisiae deletion strains, locus YNL071W, strain lat1, active compounds read low 0.995 | S. cerevisiae deletion strains, locus YNL128W, strain TEP1, active compounds read low 1.02 | S. cerevisiae deletion strains, locus YNL153C, strain GIM3, active compounds read low 1.01 and 1 | S. cerevisiae deletion strains, locus YNL175C, strain NOP13, active compounds read low 1 | S. cerevisiae deletion strains, locus YNL183C, strain NPR1, active compounds read low 0.912 | S. cerevisiae deletion strains, locus YNL197C, strain WHI3, active compounds read low 1.01 | S. cerevisiae deletion strains, locus YNL209W, strain ssb2, active compounds read low 0.993 | S. cerevisiae deletion strains, locus YNL224C, strain SQS1, active compounds read low 0.998 | S. cerevisiae deletion strains, locus YNL233W, strain BNI4, active compounds read low 1 | S. cerevisiae deletion strains, locus YNL248C, strain rpa49, active compounds read low 0.993 | S. cerevisiae deletion strains, locus YNL250W, strain rad50, active compounds read low 0.978 | S. cerevisiae deletion strains, locus YNL271C, strain bni1, active compounds read low 0.942 | S. cerevisiae deletion strains, locus YNL298W, strain CLA4, active compounds read low 0.966 | S. cerevisiae deletion strains, locus YNL307C, strain MCK1, active compounds read low 0.947 | S. cerevisiae deletion strains, locus YNL322C, strain KRE1 (second series), active compounds read low 0.99 | S. cerevisiae deletion strains, locus YNL322C, strain KRE1, active compounds read low 1.01 and 1.02 | S. cerevisiae deletion strains, locus YNR049C, strain mso1, active compounds read low 0.99 | S. cerevisiae deletion strains, locus YNR052C, strain pop2, active compounds read low 0.974 | S. cerevisiae deletion strains, locus YOL006C, strain TOP1, active compounds read low 0.996 | S. cerevisiae deletion strains, locus YOL012C, strain htz1 1.65 | S. cerevisiae deletion strains, locus YOL147C, strain pex11, active compounds read low 0.956 | S. cerevisiae deletion strains, locus YOR001W, strain rrp6, active compounds read low 0.993 | S. cerevisiae deletion strains, locus YOR061W, strain CKA2, active compounds read low 1.02 | S. cerevisiae deletion strains, locus YOR069W, strain VPS5, active compounds read low 1.02 | S. cerevisiae deletion strains, locus YOR070C, strain gyp1, active compounds read low 0.999 | S. cerevisiae deletion strains, locus YOR080W, strain dia2, active compounds read low 0.99 | S. cerevisiae deletion strains, locus YOR083W, strain WHI5 (second series), active compounds read low 0.998 | S. cerevisiae deletion strains, locus YOR083W, strain WHI5, active compounds read low 1 | S. cerevisiae deletion strains, locus YOR106W, strain vam3, active compounds read low 1.01 | S. cerevisiae deletion strains, locus YOR136W, strain idh2, active compounds read low 0.974 | S. cerevisiae deletion strains, locus YOR144C, strain elg1, active compounds read low 0.963 | S. cerevisiae deletion strains, locus YOR184W, strain ser1, active compounds read low 0.904 | S. cerevisiae deletion strains, locus YOR231W, strain MKK1, active compounds read low 0.968 | S. cerevisiae deletion strains, locus YOR265W, strain rbl2, active compounds read low 0.991 | S. cerevisiae deletion strains, locus YOR270C, strain vph1, active compounds read low 0.98 | S. cerevisiae deletion strains, locus YOR290C, strain snf2, active compounds read low 1 | S. cerevisiae deletion strains, locus YOR316C, strain cot1, active compounds read low 0.973 | S. cerevisiae deletion strains, locus YPL051W, strain arl3, active compounds read low 0.988 | S. cerevisiae deletion strains, locus YPL055C, strain LGE1, active compounds read low 1.07 | S. cerevisiae deletion strains, locus YPL078C, strain atp4, active compounds read low 0.995 | S. cerevisiae deletion strains, locus YPL106C, strain sse1, active compounds read low 1 | S. cerevisiae deletion strains, locus YPL240C, strain hsp82, active compounds read low 0.983 | S. cerevisiae deletion strains, locus YPL241C, strain CIN2, active compounds read low 1.01 | S. cerevisiae deletion strains, locus YPL256C, strain CLN2, active compounds read low 0.946 | S. cerevisiae deletion strains, locus YPR119W, strain clb2, active compounds read low 0.947 | S. cerevisiae deletion strains, locus YPR141C, strain kar3, active compounds read low 0.99 | S. cerevisiae deletion strains, locus YPR163C, strain tif3, active compounds read low 0.959 | S. cerevisiae deletion strains, locus YPR167C, strain met16, active compounds read low 0.969 | S. cerevisiae deletion strains, strain wtn01, active compounds read low 0.963 | S. cerevisiae strains, strain wild type, active compounds read low 1.02
